# Data reported in the supplement of paper PMC6555819.
# Test system: LXRa homodimer (NR concentration 270 nM)
# Experiment: PBM binding z-score (relative to random genomic background probes); higher = stronger binding; sequences stand for … in GC…GCGATTGACAGCGTAGAATGAAGG
# Method in brief: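 Each nuclear receptor dimer, without ligand, was incubated for 1 h on custom Agilent 4×180K protein-binding microarrays. Binding was detected with antibodies against each partner (one per run), and scanned fluorescence was regression-normalized. The binding z-scores are referenced to random human genomic background probes.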
row,Sequence,PBM binding z-score
1,CAAACTAGCTCAAAGGTCAAAGTCGAGCCAACCA,4.59
2,GGAACGAGGGCAAGTCGATAGCAGAGTTTGATGG,-0.566
3,CAGCGTAGGTCAGGGCCAGTATAGGAGGAACGTT,-0.344
4,TATTGTAGATCAACAGGAGGTTAAGAAAGATCGA,0.577
5,CAGCCTAGGTCAGGGCCAATATAGGAGGAACGTT,-0.284
6,CTCGAAAAGTCGTGCTCAGGTGAGTATACCAAAC,-0.0855
7,GCGATTGGGGCAAAGCAGGTTACCATAAGGTTGG,-0.253
8,TCGTGTAGATCAACAGGAGGTTAAGAAAGATCGA,0.0557
9,CCTATTAGTTTACCATAAGGGCAACCGAAGCTCG,0.603
10,GCTAGTCGGTCAGTAAAAGGTCACACACCGGTCG,5.34
11,TCTATTAGTTGAACGGCAACCGACGAGTCCGTTT,0.311
12,ATCTCTAAGTAACAAGTTCAGTGAAAGAGAGGAC,0.532
13,GCTAGTTGGTCAGTAAAAGGTCCCACACCGGTCG,-0.431
14,TCATATAGGTAAACGGTGAAAGTCGGTGTGGTAA,0.118
15,ACTAGTTGGTCAGCTGAGGTCACATACAATTCGG,2.7
16,CGTCCAAGGTCATAGGAGGTCAGTGAGGACAGAT,5.15
17,TCATATAGGTAAATGCTAGGTGAAAGTGCGATCT,0.315
18,TCCAGTAGGTTAGGGGCATTCAGAATGGCGTCGA,-0.245
19,CTCGAAAGGTCGTGCTCAGGTGAGTAGACCAAAC,-0.195
20,CCTAGTAGGTCAGGAGGTCACACACCGGATATGA,2.62

row,Sequence,PBM binding z-score
1,CAAACTAGGTCACGAAAGTTCAAAGTCGAATGAC,8.43
2,TCTTGTAGATCAAGGGTTAAGAAAGCCGAAGCCT,-0.616
3,TTACCAAGATGAGCTGAGGTCGTTGATCCAACTC,0.0791
4,CCTTACGGGTCAAGGTTATAGCGCGGGTGGTACG,0.129
5,TAGTCTAGGTCATGGGCCAGTATACCACGCGAAC,1.27
6,ATCTCTAGGTAAAAGTTCAGTCAATCCCGAGGAT,1.79
7,AGTCAAAGTTCACTAGGGAACGTAAGATTCAGCT,2.42
8,CGTCCAAGGTCATAGAAGGTCAGTGAAGACAGAT,4.12
9,CCAGACAGGTGACAGGTAACTCAGTCTGGTACGC,-0.169
10,CTCGAAAGGTCGTGCTCACGTGAGTATACCAAAC,0.0228
11,TTACCAAGGTGAGCAGAGGTCGTTGATCCAACTC,-0.283
12,ATGTCTAGGTAAAGTTCAGTGAAAGATCGATAGA,1.26
13,CCGACTGGGGCACAAAGGTTACCATACCATCCGG,0.127
14,TATACAGGGTCAAAGGCCAGCGTACGAATGTCGA,2.26
15,CCTACTGGGCAATTCAGAGGTCATTGATCATATG,6.82
16,ACTATTAGTTGACTTGGGGCAACCGATACGACGC,0.238
17,CCGACTTGGGCAGAAAGGTTACCATACCATCCGG,-0.275
18,GCTAGCACGCCATTTGGGTCACTCAATGACGGGC,-0.585
19,TCGAGTAGGTTAGGGGCATTCAAAATGGCGTCGA,-0.23
20,CCTCGGAGGACAGAAGGTCAGAGCCGTCCGCTTT,0.422
